Measured values from PubChem BioAssay AID1949 (Southern Research Institute, 2009).
Out of some 100,000 compounds screened, about 1,600 (1.6%) were called active. Not shown: some 3% with an inconclusive outcome. A selection follows. A number with no mark means an inactive call. The rule behind the calls is not given here.

assay: Mycobacterium tuberculosis H37Rv growth inhibition, cell based, confirmatory dose response (AID 1949);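 for inhibition: bacteria grown 7 days with compound before Alamar blue readout; 0% = untreated bacteria wells and 100% = bacteria with saturating antibiotic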; conditions: M. tuberculosis H37Rv growth inhibition; hits give high values

Structure (SMILES) | inhibition
O=C(Nc1nc(-c2ccc(F)cc2)cs1)c1cccc2ccccc12 | 32.4%
CCn1c(/C=C/c2ccco2)nc2ccccc21 | inactive
COc1ccc(OC)c(N(CC(=O)Nc2ccccc2SC)S(=O)(=O)c2ccccc2)c1 | 13.5%
Cc1ccc(NS(=O)(=O)c2ccc(NS(=O)(=O)c3c(C)cc(C)cc3C)cc2)cc1 | inactive
COc1ccc(NC(=O)c2c(NC(=O)c3ccccc3F)sc3c2CCC3)cc1 | inactive
CCOC(=O)c1ccc(Oc2nc(NCc3ccccc3)nc(N(C)C)n2)cc1 | inactive
COC(=O)CSc1nc(C23CC4CC(CC(C4)C2)C3)cc(C(F)(F)F)c1C#N | 1.01%
CCn1c(CC(=O)Nc2cccc(OC)c2)nnc1SCC(=O)c1ccc(Br)cc1 | inactive
Cc1cccc(NC(=O)c2sc3cccc(Cl)c3c2Cl)c1 | inactive
C=CCN(CC=C)CC(O)Cn1c(C)c(C)c2ccccc21 (stereo not given) | inactive
CCOC(=O)c1cc(-c2ccccc2)sc1NC(=O)c1ccccc1Br | inactive
O=C(Nc1c(C(=O)N2CCCCCC2)cnn1-c1ccccc1Cl)c1ccccc1Cl | inactive
CCCc1ccc(C(C)NC(=O)c2ccc(C)s2)cc1 (stereo not given) | inactive
O=C(NCCc1ccccc1)Nc1cccc2ccccc12 | inactive
COCCNCCCCOc1ccc(C)cc1[N+](=O)[O-] | inactive
Cc1ccc(NC(=O)CCc2ccc(S(=O)(=O)NCCc3ccccc3)cc2)cc1C | inactive
CCOC(=O)N1CCN(C(=O)c2ccc(I)cc2)CC1 | inactive
CC1=C(C(=O)Nc2ccccc2)C(c2ccc(I)cc2)NC(=O)N1 (stereo not given) | inactive
CCOc1cc(CNC(CC)CO)c(Cl)cc1OCC(N)=O (stereo not given) | inactive
OCCNc1nc2ccccc2n1-c1ccccc1 | 1.48%
O=C(CCCn1c(=S)[nH]c2ccccc2c1=O)N1CC=C(c2ccccc2)CC1 | inactive
Cc1ccc(C(=O)Nc2ccc(C(=O)NCCCC(=O)O)cc2)o1 | 4.21%
CS(=O)(=O)N(CC(=O)Nc1ccccc1Cl)c1cccc([N+](=O)[O-])c1 | inactive
O=C1c2ccccc2C(=O)N1c1nnc(Sc2ccc([N+](=O)[O-])c3cccnc23)s1 | inactive

Structure (SMILES) | inhibition
OC(c1ccccc1)c1nc2ccccc2n1Cc1cccc(Cl)c1 (stereo not given) | inactive
CC(C)c1ccccc1NC(=O)COc1ccc(-c2ccccc2)cc1 | inactive
COC(=O)C1C(=O)OC(C)(C)C2CCC(C)CC12 (stereo not given) | inactive
COc1ccc(N2C(=O)CC(N3CCN(CC(=O)NC(C)C)CC3)C2=O)cc1 (stereo not given) | inactive
CCOC(=O)N1CCN(C(=O)COc2cccc(C)c2C)CC1 | inactive
Cc1c(Cl)cccc1N1CC(O)=C(c2nc3ccccc3s2)C1=N | 3.11%
COC(=O)c1noc(-c2ccc(F)cc2)n1 | inactive
O=S(=O)(NCCC1=CCCCC1)c1ccccc1 | inactive
O=C1OCCC1Sc1nnc(-c2ccc(Br)cc2)o1 (stereo not given) | inactive
CC(=O)Nc1ccc(NC(=O)C(C)Oc2ccc(Cl)c(C)c2)cc1 (stereo not given) | inactive
CCOc1ccccc1OCCOCCNCc1ccccc1 | inactive
CCN(C(=O)c1ccccc1Br)c1ccccc1C | 8.56%
Fc1c(F)c(F)c(Cn2ccc(NC(=S)Nc3ccccc3C(F)(F)F)n2)c(F)c1F | inactive
Cc1nc(SCc2cccc(C(=O)O)c2)nc2c1CCCC2 | inactive
O=C(O)c1ccccc1-c1nc(-c2ccccc2F)no1 | inactive
S=C(NCc1ccccc1)Nc1c(Cl)cccc1Cl | inactive
CC1(C)CC(=O)CC(C)(C)N1OC(=O)c1ccncc1 | inactive
CCOC(=O)c1ccc(NC(=O)CSc2nnc(-c3ccccc3Cl)n2CC)cc1 | inactive
CCOc1cc(C)c(S(=O)(=O)NCc2cccnc2)cc1C | inactive
COc1cc(S(=O)(=O)NC2CCCCC2)ccc1Cl | inactive
CCOC(=O)c1ccc(COC(=O)c2ccc(C=O)cc2)cc1 | 2.19%
CCn1c(CNC(=O)c2cccs2)nnc1SCC(=O)Nc1ccc(Br)cc1F | inactive
CCc1cccc(C)c1NC(=O)CN(c1cccc(Br)c1)S(C)(=O)=O | inactive
CC(C)CNC(=O)c1ccccc1NC(=O)CCSc1ccccc1 | inactive

Structure (SMILES) | inhibition
O=C1C2C3C=CC(C3)C2C(=O)N1CCC(=O)N1c2ccccc2Sc2ccccc21 (stereo not given) | inactive
COc1cccc2cc(-c3nnc(SCC(=O)Nc4cccc(SC)c4)n3C)oc12 | 1.86%
CCOc1ccc(N(CC(N)=O)S(=O)(=O)c2ccc(OC)c(OC)c2)cc1 | inactive
COC(=O)c1ccc(NC(=O)CN(Cc2ccccc2)S(C)(=O)=O)cc1 | inactive
O=S(=O)(c1cccc(S(=O)(=O)N2CCCC2)c1)N1CCCC1 | inactive
COc1ccc([N+](=O)[O-])cc1NC(=O)C1CC(=O)N=C(N)S1 (stereo not given) | 0.16%
COc1ccc(N(CC(=O)Nc2ccc(F)cc2F)S(=O)(=O)c2ccc(C)c([N+](=O)[O-])c2)cc1 | inactive
O=S(=O)(c1ccccc1)c1ccc(COc2cccc3cccnc23)cc1 | 1.33%
COc1ccc(CNC2C3CC4CC(C3)CC2C4)cc1 (stereo not given) | inactive
COC(=O)c1ccc(SC2CCCCC2)c([N+](=O)[O-])c1 | inactive
C=CCn1c(COc2ccc(C)cc2OCC)nnc1SCC(=O)Nc1cc(C(F)(F)F)ccc1Cl | 1.26%
COc1ccccc1CNC(=S)Nc1ccc(OC)c(OC)c1 | inactive
Cc1cccc2c(N=NC(=O)c3cccnc3)c(O)[nH]c12 | inactive
CC(Sc1ccc(Cl)cc1)C(=O)Nc1ccccc1C(=O)O (stereo not given) | inactive
COc1ccccc1OCCCSc1nc2sc(C)c(C)c2c(=O)n1-c1ccccc1 | inactive
Cc1cc(C)c(C#N)c(SCC(=O)Nc2sc3c(c2C#N)CCC3)n1 | inactive
O=C(NCCSC1CCCCC1)c1ccc(-c2ccccc2)cc1 | inactive
CSc1nc(C)c(Oc2ccccc2)c(=O)n1C | 8.91%
CSc1ccc(-c2nnn(CC(=O)Nc3ccc4c(c3)OCO4)n2)cc1 | inactive
COc1cc(/C=C2/SC(=O)N(CC(=O)O)C2=O)cc(OC)c1OC | inactive
CS(=O)(=O)N(CC(=O)NC1CCCCCC1)c1ccccc1F | inactive
CCn1c(SCC(=O)Nc2ccc3c(c2)OCO3)nnc1-c1ccccc1 | 4.1%
